Data reported in PubChem BioAssay (NCATS).
Results filed as inconclusive are left out. A call without a number means that no potency is given here. Active and inactive are the calls of the source. Calls follow the shape of the dose curve; as a rule, active = well fitted inhibition curve with a large enough effect; inconclusive = small, poorly fitted or top-dose-only effect; inactive = flat fitted curve, though single readings scatter.

Tested on: Zika virus NS2B-NS3 protease
Assay: Primary screen GU AMC qHTS for Zika virus inhibitors (AID 1347154); also: nearly all actives have a fitted effect of over 70% in size
Summary of the method: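 Fluorogenic AMC-substrate cleavage by noncovalent NS2B-NS3 protease complex (25 nM, pH 8.0 Tris buffer with Tween 20) followed for 15 minutes at room temperature (~20% conversion). Percent inhibition from ex340/em450 signal change, fitted by 4-parameter Hill equation.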

With `C(=C\c1ccccc1)/CN1CCN(CCOC(c2ccccc2)c2ccccc2)CC1` as the compound, how does the Potency read?
Its Potency is “inactive”.
